According to PubChem BioAssay (NCI):
Compounds without any hit were thinned out: in the full panel of roughly 83,000, 20% have a hit.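 Assay: single dose, 48 h. Readout: percent growth (0 = no net growth; negative = cell death). Active: <10.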 Unmarked numbers belong to inactive results. Calls of active or inactive are those of the source.

Experiments:
Assay in all cases: NCI-60 one-dose screen, 48 h (100 = growth as untreated, 0 = no growth, -100 = all killed)
Conditions in all cases: 10 µM unless noted
HCT-15 colon = tested on: HCT-15 colon
HT29 colon = tested on: HT29 colon
SNB-75 CNS = tested on: SNB-75 CNS
SNB-19 CNS = tested on: SNB-19 CNS
U251 CNS = tested on: U251 CNS
PC-3 prostate = tested on: PC-3 prostate
SK-MEL-5 melanoma = tested on: SK-MEL-5 melanoma
UACC-62 melanoma = tested on: UACC-62 melanoma
LOX IMVI melanoma = tested on: LOX IMVI melanoma
SK-MEL-28 melanoma = tested on: SK-MEL-28 melanoma
SK-MEL-2 melanoma = tested on: SK-MEL-2 melanoma
EKVX NSCLC = tested on: EKVX NSCLC
SN12C renal = tested on: SN12C renal
UO-31 renal = tested on: UO-31 renal
TK-10 renal = tested on: TK-10 renal
ACHN renal = tested on: ACHN renal
CAKI-1 renal = tested on: CAKI-1 renal
A498 renal = tested on: A498 renal
CCRF-CEM leukemia = tested on: CCRF-CEM leukemia
MOLT-4 leukemia = tested on: MOLT-4 leukemia

| Compound | growth (HCT-15 colon) | growth (HT29 colon) | growth (SNB-75 CNS) | growth (SNB-19 CNS) | growth (U251 CNS) | growth (PC-3 prostate) | growth (SK-MEL-5 melanoma) | growth (UACC-62 melanoma) | growth (LOX IMVI melanoma) | growth (SK-MEL-28 melanoma) | growth (SK-MEL-2 melanoma) | growth (EKVX NSCLC) | growth (SN12C renal) | growth (UO-31 renal) | growth (TK-10 renal) | growth (ACHN renal) | growth (CAKI-1 renal) | growth (A498 renal) | growth (CCRF-CEM leukemia) | growth (MOLT-4 leukemia) |
| --- | --- | --- | --- | --- | --- | --- | --- | --- | --- | --- | --- | --- | --- | --- | --- | --- | --- | --- | --- | --- |
| COc1c(O[C@@H]2OC(CO)[C@H](O)[C@H](O)C2O)cc2oc3cc(O)c(CC=C(C)C)c(O)c3c(=O)c2c1CC=C(C)C (stereo not given in full) | 97.9% | 93.6% | 93.9% | 96.1% | 77.9% | 73.8% | 97.8% | 83.8% | 85.2% | 106% | 97.3% | 93.5% | 84.4% | 90.8% | 110% | 96.5% | 103% | 83.8% | 92.9% | 62.2% |
| CNc1nc2ncc(-c3c(C)noc3C)cc2n1Cc1ccccc1 | 51.2% | 31.8% | 0.561% (active) | 59.3% | 61% | 32.2% | 47.9% | 17% | 32.5% | 57.4% | 67.4% | 62.6% | 71.1% | 21.3% | 24.3% | 42.1% | 36.7% | 0.868% (active) | 50.5% | 48.9% |
| CN1CCN(Cc2ccc(NC(=O)c3cncc(C#Cc4cnc(N)c5ccc(C#N)cc45)c3)cc2C(F)(F)F)CC1 | -82.4% (active) | -32.4% (active) | -20% (active) | 25.8% | 3.03% (active) | 27.4% | -93.2% (active) | -51.8% (active) | -95.8% (active) | -81% (active) | -62% (active) | 43.4% | -81.1% (active) | -78.4% (active) | -2.47% (active) | -92.5% (active) | -51.5% (active) | -29.8% (active) | 3.96% (active) | 2.26% (active) |
| COc1ccc(-c2csc(NC(=O)CSc3nc(C)cc(=O)[nH]3)n2)cc1 | 102% | 107% | 95.9% | 89.3% | 102% | 94.9% | 96.7% | 87.7% | 96.3% | 106% | 103% | 96.1% | 98.2% | 99% | 107% | 105% | 109% | 103% | 106% | 110% |
| c1ccc2c(-c3cnn4cc(-c5ccc(N6CCNCC6)cc5)cnc34)ccnc2c1 | -55.6% (active) | -76.9% (active) | -96.9% (active) | -57.8% (active) | -79% (active) | -12% (active) | -84.7% (active) | -84.2% (active) | -85.8% (active) | -90.7% (active) | -59.2% (active) | -37.3% (active) | -75.5% (active) | -93.4% (active) | -74.8% (active) | -99.3% (active) | -99.6% (active) | -87% (active) | -48.2% (active) | -28.7% (active) |
| C=CN(C(=O)N1CCN(c2cc3c(cc2F)c(=O)c(C(=O)O)cn3C2CC2)CC1)c1nc(-c2ccc(C)cc2)cs1 | 9.38% (active) | 6.66% (active) | 14.4% | 18.5% | 11.4% | 14.7% | 26.6% | 29.2% | 8.56% (active) | 42.1% | 35.2% | 24.2% | 8.99% (active) | 13.4% | 42.3% | 27.7% | 20.9% | -4.05% (active) | 4.64% (active) | 13.9% |
| COc1cc(C)cc(-c2c(-c3cc(N4CC(O)C4)nc(-c4cccnc4)n3)cnn2C)c1 | 77.4% | 88.3% | 82.5% | 91.4% | 91.3% | 82.5% | 69.8% | 73.1% | 52.9% | 92.5% | 113% | 91.7% | 77.8% | 76.7% | 99.5% | 66.5% | 94.5% | 72.8% | 78.9% | 94.6% |
| Fc1ccc(/C=C/c2cc(/C=C/c3ccc(F)cc3)n(-c3cc(F)cc(F)c3)n2)cc1 | 103% | 78.7% | 91% | 105% | 117% | 76.4% | 100% | 85.7% | 102% | 101% | 90.8% | 92.3% | 102% |  | 82.5% | 99% | 90.6% | 95.6% | 3.7% (active) |  |
| CCOC(=O)/C(=C/c1ccc([N+](=O)[O-])cc1)C(=O)c1ccccc1 | -15.2% (active) | -23.7% (active) | 47% | 51.5% | 26% | 5.94% (active) | 62.4% | 19.7% | -68.2% (active) | -29.4% (active) | 53.9% | 103% | 79.3% | -14.3% (active) | 20.7% | -7.93% (active) | 81.6% | 83.5% | 6.25% (active) | 4.35% (active) |
| Cn1cc(-c2csc(-c3cn(CCO)c4ccc(F)cc34)n2)c2cccnc21 | 41.5% | 18.2% | 46.4% | 69.6% | 49.3% | 44.6% | 62.9% | 52.4% | 44.8% | 74.4% | 52.2% | 57.4% | 73.2% |  | 47.7% | 69.5% | 78.4% | 45.3% | 44.4% | 46.7% |
| Cc1ccc(C2=Nc3c(N)nc(N)nc3NC(c3cccc(Nc4ccnc5cc(C(F)(F)F)ccc45)c3)C2)cc1 (stereo not given) | 15.2% | 1.9% (active) | 7.55% (active) | 34.4% | 12.8% | 16.5% | 17.6% | 40.8% | -2.42% (active) | 66.8% | -8.24% (active) | 38.1% | 39.2% | 39.6% | 66% | 39.1% | 29% | 58.4% | 3.36% (active) | 1.92% (active) |
| O=C(OCC(O)C(=O)NC12CC3CC(CC(C3)C1)C2)c1cccc(Br)c1 (stereo not given) | 95.2% | 93.5% | 98.5% | 98.2% | 97.5% | 90.1% | 103% | 92.9% | 95.2% | 103% | 103% | 96.4% | 102% |  | 109% | 101% | 96.2% | 94.4% | 81.9% | 87% |
| COc1cccc2cc(N(C)c3ncnc4ccccc34)ccc12 | 11.1% | 2.77% (active) | 34.8% | 31.8% | 11% | 5.88% (active) | -32.4% (active) | 23.4% | 15.5% | 33.3% | 30.1% | 43.8% | 20.9% |  | 51% | 6.07% (active) | 10.8% | -7.44% (active) | 22% | 16.8% |
| CC(=O)[C@H]1CC[C@]2(C)[C@@H]1CC[C@@H]1[C@@]3(C)C/C(=C/c4cccnc4)C(=O)C(C)(C)[C@@H]3CC[C@]12C | 54.4% | 57.1% | 106% | 87.1% | 60.7% | 26.9% | 38.9% | 59.9% | 87.6% | 94.9% | 85.3% | 85.1% | 75.6% | 78.2% | 162% | 87.3% | 72.5% | 100% | 31.7% | 20.3% |
